Assay results: PubChem BioAssay (NCATS)
Records with an inconclusive call do not appear. Entries that show only a call come without a potency. Calls of active or inactive are those of the source. Unless noted, the call rests on the fitted dose curve; in most records, active means well fitted curve in the direction sought with a large enough effect; inconclusive means small, poorly fitted or top-dose-only effect, or another doubt; inactive means no such curve, though single readings can be large; an effect the other way counts as inactive or inconclusive.

Key:
[1] = tested on: PA-1; experiment: Primary qHTS to identify gynecologic anti-cancer compounds using libraries of approved drugs and bioactive compounds (AID 1345084); conditions: Gynecologic cancer cell panel viability, ATPlite luminescence, 48 h; series mostly up to 57.5 µM; further: nearly all actives have a fitted effect of over 55% in size; further: potency means the concentration at half of the fitted maximal effect
Method in brief: (§1)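 Cytotoxicity screen measuring ATP content by luciferase luminescence. Each compound is applied at five concentrations for 48 h at 37 C with 5% CO2.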

[2] = tested on: Tov-21-G; experiment: as above; conditions: Gynecologic cancer cell panel viability, ATPlite luminescence, 48 h; series mostly up to 57.5 µM
Method in brief: as §1

[3] = tested on: Tov112D; experiment: as above; conditions: Gynecologic cancer cell panel viability, ATPlite luminescence, 48 h; series mostly up to 57.5 µM
Method in brief: as §1

[4] = tested on: SKOV3; experiment: as above; conditions: Gynecologic cancer cell panel viability, ATPlite luminescence, 48 h; series mostly up to 57.5 µM
Method in brief: as §1

[5] = qHTS assay for small molecule activators of the human pregnane X receptor (PXR) signaling pathway (AID 720659; call rule not given here); conditions: DPX-2 HepG2 CYP3A4-luciferase, 24 h; series mostly up to 92.3 µM
[6] = Drug repurposing screens with cells derived from glioblastoma tumor samples (AID 1345199); conditions: GBM patient neurospheres viability, ATP luminescence, 48 h; further: nearly all actives have a fitted effect of over 40% in size; further: potency means the concentration at half of the fitted maximal effect
Method in brief: (§2)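 Four patient lines of CD133+ GBM neurospheres were screened at several concentrations; hits were retested in those lines plus three slower-growing GBM lines, using 48-hour treatment and ATP-based viability.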

[7] = tested on: astro; experiment: as above; conditions: viability, ATP luminescence, 48 h; series mostly up to 45.9 µM
Method in brief: as §2

[8] = target: Nuclear receptor subfamily 1 group I member 2 (Rattus norvegicus) (UniProt Q9R1A7); experiment: qHTS assay for small molecule activators of the rat pregnane X receptor (rPXR) signaling pathway (AID 651751; call rule not given here); conditions: rPXR reporter cells, luciferase (One-Glo), 24 h
Chain of Nuclear receptor subfamily 1 group I member 2 (Rattus norvegicus) (Q9R1A7 whole entry, looked up): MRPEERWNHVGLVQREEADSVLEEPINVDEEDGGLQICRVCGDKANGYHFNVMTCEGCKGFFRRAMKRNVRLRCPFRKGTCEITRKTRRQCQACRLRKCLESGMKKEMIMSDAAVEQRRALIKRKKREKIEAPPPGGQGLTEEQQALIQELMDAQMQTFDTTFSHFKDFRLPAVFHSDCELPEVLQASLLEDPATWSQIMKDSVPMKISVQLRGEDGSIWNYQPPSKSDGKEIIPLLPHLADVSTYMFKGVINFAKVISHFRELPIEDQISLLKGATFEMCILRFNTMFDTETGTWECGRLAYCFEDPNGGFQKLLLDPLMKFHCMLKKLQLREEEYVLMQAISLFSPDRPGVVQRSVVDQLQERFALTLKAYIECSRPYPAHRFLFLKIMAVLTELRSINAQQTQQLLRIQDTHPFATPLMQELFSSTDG

[9] = at 46.1 µM (top of the series), tumour line C
[10] = at 45.9 µM (top of the series), tumour line B

## O=C(O)c1ccnc2cc(C(OCCN3CCCCC3)c3ccccc3Cl)[nH]c12 (configuration not stated)
[1]
  Potency: inactive
[2]
  Potency: inactive
[3]
  Potency: inactive

## COC1=CC(=O)O[C@@H](/C=C/c2ccccc2)C1
[1]
  Potency: inactive
[4]
  Potency: inactive
[2]
  Potency: inactive
[3]
  Potency: inactive
[5]
  outcome: inactive

## C[C@H](NC(=O)Cc1cc(F)cc(F)c1)C(=O)N[C@@H]1N=C(c2ccccc2)c2ccccc2N(C)C1=O
[1]
  Potency: inactive
[2]
  Potency: inactive
[3]
  Potency: inactive

## CO[C@H]1[C@H](O)[C@H](O[C@H]2CC[C@]3(C)C4CC[C@]5(C)[C@H](C6=CC(=O)OC6)CC[C@]5(O)C4CC[C@@H]3C2)O[C@@H](C)[C@@H]1O (some centres not stated)
[1]
  Potency: 89.1 nM (active)
[2]
  Potency: 31.6 nM (active)

## CCC1NC(=O)C2C(Cl)C(Cl)CN2C(=O)C(C(C)O)NC(=O)CC(c2ccccc2)NC(=O)C(CO)NC1=O (configuration not stated)
[1]
  Potency: inactive
[2]
  Potency: inactive
[3]
  Potency: inactive

## CCN1CC2(COC)C3[C@@H](OC)C4C1C3(C1C[C@]3(O)[C@H](OC(=O)c5ccccc5)C1[C@]4(OC(C)=O)[C@@H](O)[C@@H]3OC)[C@H](OC)C[C@H]2O (some centres not stated)
[4]
  Potency: inactive
[2]
  Potency: inactive
[3]
  Potency: inactive

## CC(C)[C@@]1(NC(=O)[C@@H]2C[C@@H]3c4cccc5[nH]cc(c45)C[C@H]3N(C)C2)O[C@@]2(O)[C@@H]3CCCN3C(=O)[C@H](Cc3ccccc3)N2C1=O
[6]; [9]
  activity, negative = cell killing: 9.68% (inactive)
[6]; tumour line A
  Potency: 3160 nM (active)

## Cc1c(Cl)cccc1S(=O)(=O)Nc1nc(CC(=O)N2CCN(C)CC2)cs1
[1]
  Potency: inactive
[2]
  Potency: inactive
[3]
  Potency: inactive

## C/C=C(\C)C(=O)OC1CC2C(CC=C3CC(OC4CC(OC)C(OC5CC(OC)C(OC6OC(C)C(OC7OC(CO)C(O)C(O)C7O)C(OC)C6O)C(C)O5)C(C)O4)CCC32C)C2(O)CCC(C(C)=O)C12C (configuration not stated)
[1]
  activity change, negative = cytotoxicity: -3.75% [at 11.6 µM] (inactive)
[4]
  activity change, negative = cytotoxicity: 18.2% [at 11.6 µM] (inactive)
[2]
  activity change, negative = cytotoxicity: 3.39% [at 11.6 µM] (inactive)
[3]
  activity change, negative = cytotoxicity: 3.97% [at 11.6 µM] (inactive)

## COc1cc2c(cc1OC)[C@@]13CCN4CC5=CCO[C@H]6CC(=O)N2[C@H]1[C@H]6[C@H]5C[C@H]43
[1]
  Potency: inactive
[2]
  Potency: inactive
[3]
  Potency: inactive
[6]; [10]
  activity, negative = cell killing: -6.02% (inactive)
[6]; at 45.9 µM (top of the series), tumour line D
  activity, negative = cell killing: -3.06% (inactive)
[6]; [9]
  activity, negative = cell killing: 1.45% (inactive)
[6]; tumour line A
  Potency: 79.4 nM (active)
[7]
  Potency: inactive

## CC(C)(C)c1cc(C(C)(C)C)c2c(c1)C(O)(C(F)(F)F)C(=O)O2 (configuration not stated)
[1]
  Potency: inactive
[4]
  Potency: inactive
[2]
  Potency: inactive
[3]
  Potency: inactive

## CC(=O)[C@H]1CC[C@H]2[C@@H]3CC[C@@H]4C[C@H](O)CC[C@]4(C)[C@H]3CC[C@]12C
[6]; [10]
  activity, negative = cell killing: -17.7% (inactive)
[6]; tumour line D
  Potency: 17800 nM (active)

## COC(=O)C1(C)CCC(O)C2(C)c3cc(O)c(C(C)C)cc3C(O)C(OC(C)=O)C12 (configuration not stated)
[2]
  Potency: inactive
[3]
  Potency: inactive

## CCCN1CCO[C@H]2c3cc(O)ccc3OC[C@@H]21
[1]
  Potency: inactive
[4]
  Potency: inactive
[2]
  Potency: inactive
[3]
  Potency: inactive

## CCOc1ccc2c3c1O[C@H]1[C@@H](O)C=C[C@H]4[C@@H](C2)N(C)CC[C@@]341
[6]; [10]
  activity, negative = cell killing: -22.9% (inactive)

## C[CH2][Hg][S]c1ccccc1C(=O)O
[2]
  Potency: 35500 nM (active)
[7]
  Potency: 1580 nM (active)

## CN[C@H]1[C@H](O)[C@H](O[C@@H]2[C@@H](O)[C@H](O[C@H]3O[C@H]([C@H](C)O)[C@@H](O)[C@H](O)[C@H]3N)[C@@H](N)C[C@H]2N)OC[C@@]1(C)O
[1]
  Potency: inactive
[4]
  Potency: inactive
[2]
  Potency: inactive
[3]
  Potency: inactive

## Cc1cccc(NC(=O)N[C@@H]2N=C(c3ccccc3)c3ccccc3N(C)C2=O)c1
[1]
  Potency: inactive
[2]
  Potency: inactive
[3]
  Potency: inactive

## COC1CC(OC2CCC3(C)C(CCC4C3CCC3(C)C(C5=CC(=O)OC5)C(OC(C)=O)CC43O)C2)OC(C)C1OC1OC(CO)C(O)C(O)C1O (configuration not stated)
[2]
  Potency: 1260 nM (active)
[3]
  Potency: 891 nM (active)

## CC[C@H]1CN2CC[C@H]1C[C@@H]2[C@@H](O)c1ccnc2ccc(OC)cc12
[4]
  Potency: inactive
[2]
  Potency: inactive
[3]
  Potency: inactive

## Cc1cc(C(=O)CN2CCCC2)c(C)n1-c1ccc(F)cc1
[1]
  Potency: inactive
[2]
  Potency: inactive
[3]
  Potency: inactive

## COc1cc(CCNCc2ccccc2O)c(OC)cc1C#N
[1]
  Potency: inactive
[4]
  Potency: inactive
[2]
  Potency: inactive
[3]
  Potency: inactive

## COc1cc(C)[nH]c(=O)c1CNC(=O)c1c(C)n([C@H](C)C2CCOCC2)c2ccccc12
[1]
  Potency: inactive
[2]
  Potency: inactive
[3]
  Potency: inactive

## CN1[C@@H]2CC[C@H]1CC(OC(=O)C1C=Nc3ccccc31)C2 (some centres not stated)
[1]
  Potency: inactive
[4]
  Potency: inactive
[2]
  Potency: inactive
[3]
  Potency: inactive

## CCCSP(=O)(OCC)SCCC
[1]
  Potency: inactive
[4]
  Potency: inactive
[2]
  Potency: inactive
[3]
  Potency: inactive
[6]; at 91.6 µM (top of the series), tumour line A
  activity, negative = cell killing: -29.2% (inactive)
[6]; at 91.6 µM (top of the series), tumour line B
  activity, negative = cell killing: -4.25% (inactive)
[6]; at 91.6 µM (top of the series), tumour line D
  activity, negative = cell killing: -15.9% (inactive)
[6]; at 99.2 µM (top of the series), tumour line C
  activity, negative = cell killing: 13.9% (inactive)
[7]
  Potency: inactive
[8]
  max response: 5.9% (inactive)
